From PubChem
This is a sample that favours compounds with a hit; in the whole collection about 0.75% have one here.
TSHR antag: Antagonists of the Thyroid Stimulating Hormone Receptor: HTS campaign. activity change, negative = inhibition, % at 11.5 µM. Thyrotropin receptor (Homo sapiens), P16473. TSHR-expressing cells, TSH-stimulated cAMP HTRF, 2 h; stronger effect = lower value. 330,000 tested, 0.2% active;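 active = activity change below a set negative limit, meaning inhibition stronger than a set level, cut at about -70% in these data; inconclusive = activity change between two set negative limits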
Target sequence (P16473 whole entry, looked up): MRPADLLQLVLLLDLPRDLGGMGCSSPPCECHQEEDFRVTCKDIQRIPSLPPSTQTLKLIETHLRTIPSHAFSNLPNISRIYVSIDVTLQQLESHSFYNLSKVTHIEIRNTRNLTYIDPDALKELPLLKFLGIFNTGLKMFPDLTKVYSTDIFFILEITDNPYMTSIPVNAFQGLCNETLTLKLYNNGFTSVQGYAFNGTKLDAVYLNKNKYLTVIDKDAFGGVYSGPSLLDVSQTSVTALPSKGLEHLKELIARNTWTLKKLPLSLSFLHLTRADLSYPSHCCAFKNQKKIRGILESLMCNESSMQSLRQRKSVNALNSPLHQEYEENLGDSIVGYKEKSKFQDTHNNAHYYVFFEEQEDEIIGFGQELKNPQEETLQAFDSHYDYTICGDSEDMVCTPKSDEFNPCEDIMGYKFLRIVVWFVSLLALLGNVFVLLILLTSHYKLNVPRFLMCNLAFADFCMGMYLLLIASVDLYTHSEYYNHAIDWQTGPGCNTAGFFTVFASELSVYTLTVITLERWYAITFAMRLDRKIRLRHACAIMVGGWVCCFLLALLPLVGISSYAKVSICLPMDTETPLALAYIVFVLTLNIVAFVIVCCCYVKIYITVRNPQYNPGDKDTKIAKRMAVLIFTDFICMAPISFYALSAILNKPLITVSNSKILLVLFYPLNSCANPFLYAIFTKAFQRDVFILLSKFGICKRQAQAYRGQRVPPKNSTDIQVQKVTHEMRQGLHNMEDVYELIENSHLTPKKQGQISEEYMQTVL
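Freshly harvested TSHR cells receive pin-tooled compound, then EC80 TSH at 4nM final. After 2 hours at 37 deg C, antibody in lysis buffer and cAMP-d2 are added; 30 minutes at ambient temperature precede the HTRF read.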
uPA surface inh: qHTS for Inhibitors of Cell Surface uPA Generation. cell surface uPA generation assay, qHTS. Potency, µM (series often up to 38.3 µM), actives largely listed as inhibitors. 330,000 tested, 0.31% active; active = well fitted inhibition curve with a large enough effect; inconclusive = small, poorly fitted or top-dose-only effect; inactive = no such curve, though single readings can be large or run the other way; tested in mouse RAW 264.7 cells; also: nearly all actives have a fitted effect of over 55% in size
TCR activator: Activators of T cell receptors: qHTS campaign. primary human leukocytes, anti-CD3, IL-2 HTRF, 48 h. Potency, µM (top dose mostly 9.22 µM), hits mostly activators. 330,000 tested, under 10 active. AID 504894, 2011
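Using a-CD3 beads without co-stimulation, primary human leukocytes were exposed to compounds for 48 hr. An HTRF IL-2 kit measured the cytokine, with europium-to-d2 energy transfer producing emission at 665nm upon 320nm excitation.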
PKM2 activator: qHTS Assay for Activators of Human Muscle isoform 2 Pyruvate Kinase. purified PKM2, Kinase-Glo ATP luminescence, activation; response scale: 0% is enzyme alone, no compound. Potency, µM (top dose mostly 57.5 µM), usual class: activators. 260,000 tested, 0.34% active. Pyruvate kinase PKM (Homo sapiens), P14618; also: nearly all actives have a fitted effect of over 55% in size
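Purified hPK-M2 (>95%) run at intermediate activity with 0.1 mM ADP and 0.5 mM PEP in 50 mM imidazole pH 7.2, KCl, MgCl2; 1 h room temperature. ATP formed read by Kinase-Glo luminescence; normalized to uninhibited and no-enzyme controls.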
Large screens that a line does not name were inactive. Unless noted, calls follow the shape of the dose curve; as a rule, active = well fitted curve in the direction sought with a large enough effect; inconclusive = small, poorly fitted or top-dose-only effect, or another doubt; inactive = no such curve, though single readings can be large; an effect the other way counts as inactive or inconclusive.

COc1ccc(S(=O)(=O)Nc2ccc(S(=O)(=O)Nc3nccs3)cc2)cc1	PKM2 activator 12.6µM
CCCCCCCCCCCCCCCC[n+]1ccc(C(N)=O)cc1	none
COc1cccc(C2C(C(N)=O)=C(C)Nc3nc(CCCO)nn32)c1 (stereo not drawn)	none (no result: PKM2 activator)
C=CCn1c(SCc2nc3ccccc3c(=O)[nH]2)nc2scc(C3CC3)c2c1=O	PKM2 activator 3.55µM
CC(=O)c1cccc(NC(=O)C(C)OC(=O)CN2C(=O)NC(C)(C)C2=O)c1 (stereo not drawn)	none (no result: PKM2 activator)
Cc1cccc(CNS(=O)(=O)c2csc(C(N)=O)c2)c1	TSHR antag -70.2
CC(C)OC(=O)c1cccnc1N1CCN(c2cccc(Cl)c2)CC1	none
COc1ccccc1N1CCN(C(=O)c2noc(C)c2[N+](=O)[O-])CC1	none (no result: PKM2 activator)
c1ccc(Cc2nc3ccccc3s2)cc1	none (no result: TSHR antag, PKM2 activator)
CCOC(=O)c1c(-c2ccc(C)o2)csc1NC(=O)CSc1nncs1	uPA surface inh inconclusive, PKM2 activator 8.91µM
COc1ccc(C(=S)N2CCN(c3ccccc3Cl)CC2)cc1OC	none
Cc1ccc(S(=O)(=O)n2cc(-c3ccccc3)c3ccccc32)cc1	uPA surface inh 1.12µM (no result: PKM2 activator)
COCCCNC(=O)Cc1c(C)c2c(cc(C)c3c(C(C)(C)C)coc32)oc1=O	uPA surface inh 0.28µM (no result: PKM2 activator)
CC(=O)Oc1ccc(N(C(C)=O)S(=O)(=O)c2ccc(C)cc2C)c2ccccc12	uPA surface inh 10µM
C=CCn1c(SCC(=O)N2CCOCC2)nc2scc(-c3ccco3)c2c1=O	PKM2 activator 14µM
Cc1ccccc1Oc1cc(-n2ncc(Cl)c(Cl)c2=O)ncn1	TSHR antag -89.6, uPA surface inh 2.24µM
COc1ccc(-n2c(CNC(=O)COc3ccc(Cl)cc3Cl)n[nH]c2=S)cc1	uPA surface inh inconclusive
Cc1ccc(/C=C2/NC(=O)N(c3ccccc3)C2=O)o1	PKM2 activator inconclusive
COc1ccc(C2=NOC(C(=O)Nc3cc(C)on3)C2)cc1OC (stereo not drawn)	PKM2 activator 3.55µM
Cc1ccc(NC(=O)CCC(=O)c2cc(C)sc2C)nc1	none (no result: PKM2 activator)
C=CCNc1ncnc2c1cnn2-c1cccc(C)c1	uPA surface inh inconclusive
O=C(c1cccs1)N1N=C(c2ccccc2)CC1c1ccccc1O (stereo not drawn)	none (no result: TCR activator)
Cc1ccc2c(c1)Oc1ccc(NC(=O)CCCl)cc1C(=O)N2	uPA surface inh 8.91µM
Cc1ccc(NS(=O)(=O)c2ccc3c(c2)oc(=O)n3C)cc1F	PKM2 activator 4.5µM
O=C(Nc1ccccc1)c1ccccc1NC(=O)C1CCCCC1	none
CC(C)(O)CN(C(=O)c1ccc([N+](=O)[O-])cc1)C1CCCC1	none (no result: TSHR antag, PKM2 activator)
O=[N+]([O-])c1cc(Cl)ccc1NCCc1ccccn1	PKM2 activator inconclusive
O=c1c(-c2ccc(O)cc2)coc2cc(OC3OC(CO)C(O)C(O)C3O)cc(O)c12 (stereo not drawn)	uPA surface inh 4.47µM
COc1ccc(C2c3c(ncn(CCCO)c3=N)Oc3ccc4ccccc4c32)cc1OC (stereo not drawn)	none
Cc1cc(C)c(C#N)c(SCC(=O)Nc2nonc2N)n1	PKM2 activator 14.1µM
Cc1ccc(Cl)cc1Nc1nc(-c2sc(NC(=O)c3ccco3)nc2C)cs1	uPA surface inh 7.9µM
O=C(CCl)Nc1ccc(-c2ccccc2)cc1	uPA surface inh inconclusive
CC(C)n1c(NCc2ccccc2O)nc2ccccc21	none
C[C@H](NC(=O)c1nc[nH]c1C(=O)N[C@@H](CCCCN)C(=O)OC(C)(C)C)C(=O)OCc1ccccc1	none (no result: PKM2 activator)
CC(C)(C)OC(=O)N(CCc1ccccc1)Cc1cccc(OCc2cccc(NC(=O)C3CCCC3)c2)c1	none (no result: TSHR antag, PKM2 activator)
NC(=O)C1CCN(c2nc(-c3cccc4ccccc34)cs2)CC1	none (no result: uPA surface inh, TCR activator, PKM2 activator)
Cn1c(=O)c(=O)n(C)c2cc(S(=O)(=O)N3CCc4ccccc43)ccc21	PKM2 activator 2µM
O=C(COC(=O)/C=C/C(=O)N1CCN(c2ccccc2)CC1)NC(c1ccccc1)c1ccccc1	uPA surface inh 6.3µM
COc1c(OC)c(O)c2c(=O)cc(-c3c(O)cccc3O)oc2c1OC	uPA surface inh 7.1µM
Cc1nc(NC(=O)CCl)sc1C(=O)N(C)C	uPA surface inh 10µM
COc1ccc(NC(=O)CSc2nc(C)c3c(c2C#N)CCCC3)cc1	none (no result: uPA surface inh)
CSc1cccc(NS(=O)(=O)c2ccc3c(c2)oc(=O)n3C)c1	PKM2 activator 7.9µM
